TDP1 cell noCPT – qHTS for Inhibitors of human tyrosyl-DNA phosphodiesterase 1 (TDP1): qHTS in cells in absence of CPT; DT40 Tdp1-/- hTDP1 cells, no CPT, ATP luminescence, 48 h; Potency, µM (titrated, usually from 46.2 µM), without a hit: at the top dose activity change, negative = growth inhibition, actives largely listed as inhibitors; 420,000 tested, 15% active; further: potency means the concentration at half of the fitted maximal effect; nearly all actives have a fitted effect of over 55% in size
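Chicken DT40 Tdp1-/- cells stably complemented with human TDP1 were seeded at 400 cells/well with DMSO in place of 20 nM camptothecin. After compound pinning, cells grew at least 48 hr at 37 °C; viability read by CellTiter-Glo luminescence.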
IL1B secr inh – blocks inflammasome-driven IL-1 beta release; activity change, % at 57.5 µM; 360,000 tested, 4.7% active; THP-1 LPS/ATP IL-1B secretion, AlphaLISA, 16 h; active compounds read low; in the data active means activity change below about -50%; inconclusive means mostly about -30% to -49%
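Secreted IL-1B measured by AlphaLISA bead assay after 16 h compound exposure of THP-1 cells; compounds (final up to 57.5 uM) added 1 h before LPS (250 ng/mL) and ATP (1.25 mM) stimulation; lower signal means less secretion.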
DT40 TDP1 CPT – DT40-hTDP1 cell growth loss with CPT; Potency, µM (highest dose often 46.2 µM), for inactives: at the highest dose activity change, negative = growth inhibition, actives largely listed as inhibitors; chicken DT40 Tdp1-/-;hTDP1 cells + 20 nM CPT, ATP luminescence, 48 h; AID 686979; 420,000 tested, 12% active; further: potency means the concentration at half of the fitted maximal effect; nearly all actives have a fitted effect of over 55% in size
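Chicken DT40 Tdp1-/- cells complemented with human TDP1, 400 cells/well, exposed to compounds plus 20 nM camptothecin for at least 48 h at 37 C; viability read as ATP content by CellTiter-Glo luminescence.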
HT1080 IDH1KD tx – toxicity to HT-1080 IDH1 knockdown cells (counter line); HT-1080 IDH1 knockdown viability, ATP luminescence, 48 h; Potency, µM (titrated, usually from 46.1 µM), for the others: top-dose activity, negative = toxicity, most hits filed as cytotoxic; 360,000 tested, 2% active; AID 686971;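 further: potency means the concentration at half of the fitted maximal effect; 0% = DMSO wells and -100% = cell-free medium wells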
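Cytotoxicity counter-line: IDH1KD HT-1080, 48 h, CellTiter-Glo. Curves classed by r2, magnitude and activity.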
HT1080NT lethal – kills 2HG-producing HT-1080-NT fibrosarcoma cells; HT-1080-NT fibrosarcoma viability, CellTiter-Glo ATP luminescence, 48 h; Potency, µM (doses to about 46.1 µM), for the others: top-dose activity, negative = less viability, actives largely listed as cytotoxic; 360,000 tested, 1.6% active;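 further: NT is the 2HG producing partner of a matched IDH1 knockdown line; potency means the concentration at half of the fitted maximal effect; 0% = DMSO-treated cells and -100% = media-only wells without cells; nearly all actives have a fitted effect of over 55% in size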
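Compounds were tested in concentration-response format on HT-1080-NT cells for 48 hours at 37 degrees C. Cell viability came from CellTiter-Glo luminescence; curves were classified by r2, response magnitude and activity.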
Active calls of the source: *; ? = inconclusive; . = no result given; [ ] = remark or other dose. The list is not random: actives were taken first. Their share in the collection is about 19%. Unless noted, the call rests on the fitted dose curve; in most records, active means well fitted curve in the direction sought with a large enough effect; inconclusive means small, poorly fitted or top-dose-only effect, or another doubt; inactive means no such curve, though single readings can be large; an effect the other way counts as inactive or inconclusive. Unless noted, on the % scale 0 is the no-effect control and ±100 the full control effect.

SMILES	TDP1 cell noCPT	IL1B secr inh	DT40 TDP1 CPT	HT1080 IDH1KD tx	HT1080NT lethal
CCCCC(=O)N(C)c1c(C)nc2ccc(C(=O)N(C)Cc3ccco3)cn12	-18%	26	-20%	0%	9%
CSc1ccc(CCNC(=O)c2cc(-c3ccccc3)c(N3CCOCC3)s2)cc1	16µM*	-12	?	1%	0%
CN(C(=O)CS(=O)(=O)c1cn(CC(=O)N2CCCC2)c2ccccc12)c1ccccc1	18%	-7	-12%	-3%	0%
Cc1ccc(OCC(=O)Nc2sc3c(c2C#N)CC(C)(C)NC3(C)C)cc1	?	-11	?	?	21µM*
O=C(Nc1ccc(N2CCN(C(=O)c3ccco3)CC2)c(Cl)c1)c1cccnc1	?	-67*	?	-3%	4%
CCCCC[C@@H](C)N1C[C@H](COCc2ccccc2)Oc2cc(N3CCC[C@H]3COC)ccc2S1(=O)=O	6.5µM*	2	5.8µM*	-4%	0%
CCN(C(=O)c1nn(-c2ccc(OC)c(Cl)c2)c(=O)c2c1c1ccccc1n2C)c1cc(OC)ccc1OC	15µM*	.	?	.	.
COc1ccc(CNC(=O)C(C)N(C)Cc2cccc(F)c2)cc1 (centres undefined)	-26%	-14	?	-1%	-2%
CCOc1ccc(NC(=O)Nc2cccs2)cc1	18µM*	-11	10µM*	-25%	-18%
CNC(=O)c1[nH]cnc1C(=O)Nc1ccc(C)cc1	-10%	11	-21%	-1%	-9%
CC1CN(C(=O)N2CCC(C(=O)NC3CCCCCC3)CC2)c2cc(Cl)ccc2O1 (centres undefined)	18µM*	.	15µM*	.	.
COCc1nnc(NC(=O)c2ccc(S(=O)(=O)N(C)Cc3ccccc3)cc2)o1	?	75	?	-18%	?
CCn1c2ccccc2c2cc(/C=N/NC(=O)c3cccc(C)c3)ccc21	18µM*	47	29µM*	?	-4%
CN(CCO)c1c2c(nc3cc(-c4cccc(F)c4)nn13)CCCC2	21µM*	-25	?	-7%	-22%
Cc1ccc(C2C=CC(C#N)=CN2Cc2ccccc2)cc1 (centres undefined)	?	69	23µM*	-10%	-5%
Cc1cc(Br)cn2c(CC(C)(C)C)c(C3CCCCC3)nc12	?	25	?	14%	15%
CNc1ccc(C=C2c3ccccc3-c3ccccc32)cc1	13µM*	.	?	.	.
O=C(CN(Cc1ccc(F)cc1)C(=O)CNS(=O)(=O)c1ccccc1)NCc1ccco1	-27%	-7	-8%	0%	8%
Cc1cc(Cl)c(OCCCNCc2ccccc2)c(Br)c1	18µM*	?	?	-24%	-22%
CNS(=O)(=O)c1ccc(C)c(S(=O)(=O)NC)c1	8%	22	1%	8%	3%
COC(=O)C(CC(C)C)N1CCC(=O)c2ccccc2S1(=O)=O (centres undefined)	?	15	?	0%	1%
CN(C)C(=O)CCC(=O)N1CCCC(N2CCN(c3cccc(C(F)(F)F)c3)CC2)C1 (centres undefined)	-19%	12	4%	-2%	6%
CCOc1ccccc1Nc1nnc(SCC(=O)Nc2ccc3[nH]c(=O)[nH]c3c2)s1	-13%	-12	0%	7%	17%
N#Cc1ccc(-c2csc(NNC(=O)c3ccc(Br)cc3)n2)cc1	5.8µM*	-2	5.2µM*	5.2µM*	8.2µM*
Cc1ccc(-c2noc(C3CCCN(S(=O)(=O)c4ccc(S(=O)(=O)N(C)C)cc4)C3)n2)o1 (centres undefined)	?	-5	-25%	8%	3%
SMILES	TDP1 cell noCPT	IL1B secr inh	DT40 TDP1 CPT	HT1080 IDH1KD tx	HT1080NT lethal
CCOC(=O)c1c(-c2ccc(C)cc2)csc1NC(=O)c1nc(SC(C)C)ncc1Cl	4%	.	0%	.	.
O=C(COC(=O)CC1c2ccccc2CCN1S(=O)(=O)c1ccccc1)Nc1ccccc1 (centres undefined)	21µM*	0	?	-1%	-2%
Nc1nc(-c2ccccc2)nc2nonc12	-28%	-3	-1%	15%	3%
C/C(CCc1ccc2c(c1)OCO2)=N\NC(=O)c1ccc(C)cc1C	2.9µM*	-10	1%	-3%	-9%
Cc1ccc(C(C(=O)NC2CCCC2)N(C(=O)CNC(=O)c2ccco2)c2ccccc2)o1 (centres undefined)	0%	-5	6%	8%	15%
O=C(Nc1ccccc1N1CCCC1)c1ccc(Cl)c(S(=O)(=O)N2CCOCC2)c1	?	-5	-26%	-1%	0%
O=C(CSc1nnc(-c2ccc(Cl)cc2)n1Cc1ccco1)NCc1ccc2c(c1)OCO2	26µM*	-23	?	-2%	-13%
O=C(Nc1nc2ccccc2n1Cc1ccccc1)c1ccco1	21µM*	-12	21µM*	-18%	-16%
COc1cc(NC(=O)c2cccc(C)c2)c(OC)cc1NC(=O)CN1CCOCC1	18µM*	?	?	-5%	2%
CC(=O)c1c(C(C)=O)c(C)n(-c2nc(-c3ccc(C)c(C)c3)c(C)s2)c1C	23µM*	-67*	18µM*	-7%	-1%
Cc1cc(C(=O)O)cc(S(=O)(=O)Nc2c(C)nn(C)c2C)c1C	-13%	11	13%	7%	6%
CCn1c(C)nc2cc(C(=O)N/N=C/c3ccc(N4CCOCC4)cc3)ccc21	?	11	-17%	-10%	3%
O=c1[nH]cnc2c1ncn2[C@H]1C[C@H](O)[C@@H](CO)O1	?	.	13µM*	.	.
CCN1C(=O)c2ccccc2Sc2ccc(NC(=O)Nc3ccc(C(C)=O)cc3)cc21	21µM*	.	?	.	.

Screening data from PubChem.
